# Assay results taken from PubChem BioAssay (NCI).
# Compounds without any hit were thinned out: in the full panel of roughly 79,000, 15% have a hit. Calls of active or inactive are those of the source. Cut-off read from the data, not from the text of the source: active = growth inhibition above about 70%; inactive = the rest.
# Experiments:
# [1] = NCI Yeast Anticancer Drug Screen. Data for the rad50 strain (AID 155);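 note: 0% = growth of vehicle-only cultures of the same strain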; conditions: S. cerevisiae rad50 strain growth inhibition; at 50.0 µM; stronger effect = higher value
# Procedure, shortened: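 Growth of the mutant yeast was measured after compound exposure and referenced to vehicle-treated cultures.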
# [2] = NCI Yeast Anticancer Drug Screen. Data for the mec2-1 strain (AID 157); conditions: S. cerevisiae mec2-1 strain, at 50.0 µM, stronger effect = higher value
# Procedure, shortened: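 mec2-1 yeast strain, carrying an alteration in DNA damage repair or cell cycle control, was exposed to compounds; growth inhibition was measured relative to vehicle-treated controls.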
# [3] = NCI Yeast Anticancer Drug Screen. Data for the sgs1 mgt1 strain (AID 161);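 note: 0% = growth of cultures given vehicle only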; conditions: S. cerevisiae sgs1 mgt1 strain, at 50.0 µM, stronger effect = higher value
# Procedure, shortened: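 Growth of a repair-deficient yeast mutant was monitored after compound treatment and expressed as inhibition relative to vehicle-treated cultures.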
# [4] = NCI Yeast Anticancer Drug Screen. Data for the cln2 rad14 strain (AID 165);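 note: 0% = growth equal to vehicle treated cultures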; conditions: S. cerevisiae cln2 rad14 strain, at 50.0 µM, stronger effect = higher value
# Procedure, shortened: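 Yeast carrying cln2 and rad14 alterations (cell cycle control and DNA damage repair) were exposed to compounds. Growth inhibition was measured against vehicle-treated controls.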
# [5] = NCI Yeast Anticancer Drug Screen. Data for the bub3 strain (AID 167); conditions: S. cerevisiae bub3 mutant strain, at 50.0 µM, stronger effect = higher value
# Procedure, shortened: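 Whole-cell yeast assay. The mutant strain was incubated with compounds, and growth inhibition was determined by comparison with vehicle-treated cells.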
# [6] = NCI Yeast Anticancer Drug Screen. Data for the mlh1 rad18 strain (AID 175); conditions: S. cerevisiae mlh1 rad18 strain growth inhibition; at 50.0 µM; stronger effect = higher value
# Procedure, shortened: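 Growth inhibition of the yeast strain was measured after compound exposure and expressed relative to vehicle-treated controls. The strain carries defined defects in DNA damage repair.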
SMILES,growth inhibition [1],growth inhibition [2],growth inhibition [3],growth inhibition [4],growth inhibition [5],growth inhibition [6]
ClCCN(CCCl)Cc1c2ccccc2cc2c1ccc1ccccc12,48.5% (inactive),9.2% (inactive),46.8% (inactive),-38.3% (inactive),-2.5% (inactive),65.5% (inactive)
O=[N+]([O-])c1ccccc1-c1ccccc1,24.3% (inactive),-27.8% (inactive),7.05% (inactive),13.2% (inactive),-21.8% (inactive),2.25% (inactive)
CCOC(CNCc1cccnc1)OCC,-20.7% (inactive),-10.6% (inactive),-23.6% (inactive),5.9% (inactive),-13.7% (inactive),-17.3% (inactive)
O=C1NCCCCC1Cl (stereo unspecified),-12.4% (inactive),-1.1% (inactive),-4% (inactive),-21% (inactive),8.8% (inactive),14.5% (inactive)
CCCCOP(=O)(OCCCC)OC(C)C(C)=O (stereo unspecified),-0.15% (inactive),2.75% (inactive),5.6% (inactive),0.45% (inactive),5.15% (inactive),-2.05% (inactive)
CC(=O)[O-].Cn1ccnc1CNCc1nccn1C.[Cu+2].[O-][Cl+3]([O-])([O-])[O-],18.9% (inactive),3.2% (inactive),3.3% (inactive),18.6% (inactive),-1.4% (inactive),5.25% (inactive)
O=C(Cl)C1CCC1,11% (inactive),-5.35% (inactive),10.1% (inactive),-4.65% (inactive),-7% (inactive),16.1% (inactive)
O=C(O)c1ccccc1O.[Cu],-31.2% (inactive),-32.5% (inactive),-36.8% (inactive),-3.85% (inactive),-19.1% (inactive),-8.65% (inactive)
O=NNc1nc2ccccc2[nH]1,6.5% (inactive),-0.65% (inactive),2.05% (inactive),-24.6% (inactive),-6.95% (inactive),8.85% (inactive)
CCCCCCCCCCCCCCC(=O)[O][Hg][c]1ccccc1,99.2% (active),98.9% (active),99.5% (active),99% (active),99.2% (active),99.1% (active)
COc1cc(=O)oc(/C=C/C=C/C=C/C(C)=C\C2(C)OC(C)C(C)(O)C2O)c1C (stereo unspecified),6.3% (inactive),-8.35% (inactive),3.35% (inactive),-9.4% (inactive),-20.4% (inactive),-0.95% (inactive)
NC(Cc1ccc(Cl)cc1)P(=O)(O)O (stereo unspecified),7.7% (inactive),-4.35% (inactive),-6.75% (inactive),-53.9% (inactive),-12.1% (inactive),-16.1% (inactive)
NC1(O)C(=O)NC(=O)NC1=O,-21.4% (inactive),-30% (inactive),-18.9% (inactive),-28.1% (inactive),-4.05% (inactive),5.85% (inactive)
NC(=S)N=C(N)N,11.8% (inactive),-3.55% (inactive),-6.25% (inactive),-10.4% (inactive),8.4% (inactive),9.85% (inactive)
O.O.O=Cc1ccccc1O.O=Cc1ccccc1O.[Co],98.2% (active),92.2% (active),97.8% (active),79.1% (active),92.5% (active),98.3% (active)
S=C(N/N=C/c1ccc(Cl)cc1)NC1CN2CCC1CC2 (stereo unspecified),-1.6% (inactive),9.6% (inactive),-22.1% (inactive),-15.8% (inactive),-7.9% (inactive),11.7% (inactive)
NS(=O)(=O)c1ccc([As](=O)(O)c2ccccc2)cc1,14.2% (inactive),-9.35% (inactive),7.85% (inactive),15.7% (inactive),9.5% (inactive),-7.75% (inactive)
C=C(C)C1C2CC3(C)C4(CO4)C4OC4C3(O)C1C(=O)O2 (stereo unspecified),13.3% (inactive),-16.4% (inactive),14.8% (inactive),4.2% (inactive),5.35% (inactive),-47.2% (inactive)
O=C(CCl)Oc1ccccc1Cl,-19.5% (inactive),-5.4% (inactive),-31.1% (inactive),-42.9% (inactive),-23.9% (inactive),-31.6% (inactive)
CC(=O)Nc1nccs1.CC(=O)Nc1nccs1.[Cl][Pt][Cl],9% (inactive),5.25% (inactive),8.8% (inactive),-1.55% (inactive),-1.45% (inactive),5.1% (inactive)
CC(Cl)CC(=O)OCC1CCCN2CCCCC12 (stereo unspecified),55.1% (inactive),33.3% (inactive),23.6% (inactive),41.8% (inactive),45.4% (inactive),39.5% (inactive)

SMILES,growth inhibition [1],growth inhibition [2],growth inhibition [3],growth inhibition [4],growth inhibition [5],growth inhibition [6]
CN1CC(C(=O)NO)C=C2c3cccc4[nH]cc(c34)CC21 (stereo unspecified),8.8% (inactive),42.5% (inactive),23.5% (inactive),-3.7% (inactive),41.5% (inactive),14.4% (inactive)
O=P(OCCCCl)(OCCCCl)C(Cl)(Cl)Cl,-0.45% (inactive),-5.65% (inactive),-5.2% (inactive),6.85% (inactive),13.7% (inactive),2.15% (inactive)
C(=Nc1ccccc1)C1CCCC[N-]1.C(=Nc1ccccc1)C1CCCC[N-]1.[Cu+2].[O-][Cl+3]([O-])([O-])O (stereo unspecified),90.5% (active),83.6% (active),65% (inactive),92.5% (active),74.2% (active),88% (active)
COc1ccc(NC(=O)C(=O)C(CC2C(=O)NC(=S)NC2=O)C(=O)c2ccc3ccccc3c2)c([N+](=O)[O-])c1 (stereo unspecified),-10.7% (inactive),1.35% (inactive),13.1% (inactive),-30.1% (inactive),31.2% (inactive),3.5% (inactive)
N#CC1C(=O)c2ccccc2C1=O,-1.4% (inactive),4.15% (inactive),1.6% (inactive),-3.35% (inactive),12.8% (inactive),-1.85% (inactive)
COC(=O)C(C)N(CCCl)P(=O)(N1CC1)N1CC1 (stereo unspecified),5.4% (inactive),8.2% (inactive),11.4% (inactive),9.1% (inactive),4.35% (inactive),1.85% (inactive)
[CH3][Sn]([CH3])([Cl])[S]CCN,29.6% (inactive),32.5% (inactive),-5.55% (inactive),1.25% (inactive),-15.4% (inactive),18.6% (inactive)
CCOP(=O)(OCC)Oc1cc(C)c(Cl)c(C)c1,10.2% (inactive),-16.7% (inactive),4.15% (inactive),18.4% (inactive),16.9% (inactive),-8.35% (inactive)
CN1CC=C(OP(=O)(NCc2ccccc2)N(CCCl)CCCl)CC1 (stereo unspecified),-6.25% (inactive),-12.8% (inactive),0.9% (inactive),-3.1% (inactive),-17.4% (inactive),-34% (inactive)
CNCCc1c[nH]c2ccc(O)cc12,-2.15% (inactive),-8.6% (inactive),-1.35% (inactive),-39.5% (inactive),18.9% (inactive),-10.7% (inactive)
COP(=O)(Cc1ccccc1)OC,-1% (inactive),5.15% (inactive),-0.95% (inactive),-43.1% (inactive),2.3% (inactive),-11.8% (inactive)
COc1ccc2c3c1OC1C4(OC)CCC5(c6c(O)ccc(O)c64)C(C2)N(C)CCC315 (stereo unspecified),5.75% (inactive),4% (inactive),7.2% (inactive),13.3% (inactive),-6.4% (inactive),4.15% (inactive)
Cc1ccc(C(C)(C)C)c(OP(=S)(S)Oc2cc(C)ccc2C(C)(C)C)c1.[Pb],5.9% (inactive),-1.85% (inactive),-1.3% (inactive),9.7% (inactive),-13.7% (inactive),7.3% (inactive)
CCC1(CC)C(=O)N(C)P(=O)(Oc2ccccc2)N(C)C1=O,5.7% (inactive),15.4% (inactive),9.3% (inactive),1.6% (inactive),7.1% (inactive),4.6% (inactive)
O=S(=O)(Cl)OO/C=C\OOS(=O)(=O)Cl,18.2% (inactive),2.8% (inactive),12.7% (inactive),-19.2% (inactive),11% (inactive),-1.65% (inactive)
CC1(C)N=C(N)N=C(N)N1c1ccc(CCc2ccc(Cl)c(S(=O)(=O)F)c2)c(Cl)c1,99.3% (active),99.5% (active),99.3% (active),93.8% (active),98.3% (active),99.7% (active)
Nc1c(S(=O)(=O)O)cc(Nc2ccc(S(=O)(=O)O)c(Nc3nc(Cl)nc(Cl)n3)c2)c2c1C(=O)c1ccccc1C2=O,-14.3% (inactive),-31.8% (inactive),-27.4% (inactive),-14.3% (inactive),-32.7% (inactive),-37.9% (inactive)
CC(Cl)[N+](=O)[O-] (stereo unspecified),15.4% (inactive),-10.2% (inactive),2.55% (inactive),16.9% (inactive),9% (inactive),1.9% (inactive)
CS(=O)(=O)Cl,7.65% (inactive),-26.9% (inactive),16.4% (inactive),13.1% (inactive),-4.85% (inactive),0% (inactive)
O=c1[nH]c(O)c(N=Nc2ccc([N+](=O)[O-])cc2[N+](=O)[O-])c(=O)[nH]1,14.7% (inactive),15.4% (inactive),22.2% (inactive),14.7% (inactive),-11.7% (inactive),7.35% (inactive)
